# Assay results published in PubChem BioAssay (NCATS).
# Values joined by “and” are separate entries in the source; they are usually repeats but may differ in a detail not shown here. Identical values can stand only once. Inconclusive results are not listed. Where a call stands in place of a potency, no number is given. Unmarked numbers belong to inactive results. Active and inactive are the calls of the source. Calls come from the whole dose curve; as a rule, active = well fitted curve in the direction sought with a large enough effect; inconclusive = small, poorly fitted or top-dose-only effect, or another doubt; inactive = no such curve, though single readings can be large; an effect the other way counts as inactive or inconclusive.
# Assays:
# [1] = Viability qHTS for spleen associated tyrosine kinase inhibitor (SYKi) naive MV4-11 cells (AID 1963823); conditions: MV4-11 AML viability, CellTiter-Glo luminescence, 72 h; series mostly up to 45 µM; note: nearly all actives have a fitted effect of over 40% in size; note: potency is the fitted concentration of half-maximal effect
# Summary of the method: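 Read-out: CellTiter-Glo luminescence. Exposure: 72 hr, 37 C, 5% CO2, 95% humidity. Cells: MV4-11 without SYK inhibitor history, 500/well, qHTS format.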
# [2] = Viability qHTS for spleen associated tyrosine kinase inhibitor (SYKi) drug resistant MV4-11 cells (AID 1963824); conditions: SYKi-resistant MV4-11 viability, CellTiter-Glo, 72 h; series mostly up to 45 µM; note: nearly all actives have a fitted effect of over 35% in size; note: potency is the fitted concentration of half-maximal effect
# Summary of the method: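 CellTiter-Glo luminescence, read 10 min after reagent addition, reports viability after a 72 hr compound exposure. Cells are an MV4-11 line made resistant to SYK inhibition, seeded at 500 per well onto compound-containing plates.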
# [3] = Cellular viability qHTS for adrenocortical cancer (ACC) cell line SW-13 (AID 1963989); conditions: SW-13 ACC cells viability, CellTiter-Glo, 48 h; activity (max response): active compounds read low;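 note: cells grown in serum-free medium with ITS supplement; nearly all actives have a fitted effect of over 65% in size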
# Summary of the method: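 SW-13 cells in ITS-supplemented serum-free DMEM were plated overnight, then exposed for 48 h at 37C to compound titrations (up to 46 uM final). Viability was read by CellTiter-Glo luminescence; four-parameter logistic fits gave IC50 and efficacy.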
# [4] = Cellular viability qHTS for adrenocortical cancer (ACC) cell line NCI-H295R (AID 1963990); conditions: CellTiter-Glo ATP luminescence, 48 h; series mostly up to 46.1 µM; note: nearly all actives have a fitted effect of over 60% in size
# Summary of the method: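 Luminescent ATP read-out (CellTiter-Glo, 20 min RT) after 48 h drug exposure of NCI-H295R cells; a titration up to 46 uM final. Data normalized to doxorubicin (100% inhibition) and DMSO (0%); 4-parameter fit gives IC50, max response.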
SMILES,Potency [1],Potency [2],activity (max response) [3],Potency [4]
COc1cc(C(=O)NC2CCCNC2)cc(OC)c1OC (stereo not drawn),inactive,inactive,8.49%,inactive
Oc1cc(O)c2c(c1)O[C@H](c1ccc(O)c(O)c1)[C@H](O)C2,inactive,inactive,11.2%,inactive
CCCCc1ncc(/C=C(\Cc2cccs2)C(=O)O)n1Cc1ccc(C(=O)O)cc1,inactive,inactive,6.21%,inactive
N#CN1CCC[C@@H](n2nc(-c3ccc(Oc4ccc(F)cc4F)cc3)c(C(N)=O)c2N)C1,13 µM (active),18.6 µM (active),,inactive
CNCC(O)c1ccc(O)c(O)c1 (stereo not drawn),inactive,inactive,,inactive
CC(C)NCC(O)c1cc(O)cc(O)c1 (stereo not drawn),inactive,inactive,13.2%,inactive
CO[C@H]1O[C@@H]2O[C@@]3(C)CC[C@H]4[C@H](C)CC[C@@H]([C@H]1C)[C@@]24OO3,1.32 µM (active),0.934 µM (active),0.283%,inactive
O=C1Nc2ccc(I)cc2/C1=C/c1cc(Br)c(O)c(Br)c1,18.6 µM (active),14.8 µM (active),,inactive
O=C(Nc1ccc2[nH]nc(-c3ccncc3)c2c1)[C@@H]1CCN(CC(=O)N2CCN(c3ccc(-c4ncccn4)cc3)CC2)C1,25.9 nM (active) and 525 nM (active),23.1 nM (active) and 468 nM (active),,inactive
C[N+](C)(CCOc1ccccc1)Cc1cccs1,inactive,inactive,,inactive
C=CCCCCCCCCC(=O)O,inactive,inactive,,inactive
